Values joined by “and” are separate entries in the source; they are usually repeats but may differ in a detail not shown here. Identical values can stand only once. Compounds without any hit were thinned out: in the full panel of roughly 83,000, 20% have a hit.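 Testing used 96-well plates and a 48-hour single-concentration exposure. Example: -40 means 40% of the starting cells died.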 The source holds several records for some structures; these can differ, active in one and inactive in another. Active and inactive are the calls of the source. How the source made its calls: active means growth percent below 10; inactive means the rest.
How the values were obtained:
Test in all cases: NCI-60 one-dose screen, 48 h (100 = growth as untreated, 0 = no growth, -100 = all killed)
Conditions in all cases: 10 µM unless noted
SK-MEL-2 melanoma = system: SK-MEL-2 melanoma
EKVX NSCLC = system: EKVX NSCLC
SN12C renal = system: SN12C renal
UO-31 renal = system: UO-31 renal
TK-10 renal = system: TK-10 renal
ACHN renal = system: ACHN renal
CAKI-1 renal = system: CAKI-1 renal
A498 renal = system: A498 renal
CCRF-CEM leukemia = system: CCRF-CEM leukemia
SR leukemia = system: SR leukemia
RPMI-8226 leukemia = system: RPMI-8226 leukemia
OVCAR-8 ovarian = system: OVCAR-8 ovarian
OVCAR-5 ovarian = system: OVCAR-5 ovarian
OVCAR-4 ovarian = system: OVCAR-4 ovarian
SK-OV-3 ovarian = system: SK-OV-3 ovarian
OVCAR-3 ovarian = system: OVCAR-3 ovarian
HS 578T breast = system: HS 578T breast
NCI/ADR-RES ovarian = system: NCI/ADR-RES ovarian
MOLT-4 leukemia = system: MOLT-4 leukemia
IGROV1 ovarian = system: IGROV1 ovarian

Structure (SMILES) | growth (SK-MEL-2 melanoma) | growth (EKVX NSCLC) | growth (SN12C renal) | growth (UO-31 renal) | growth (TK-10 renal) | growth (ACHN renal) | growth (CAKI-1 renal) | growth (A498 renal) | growth (CCRF-CEM leukemia) | growth (SR leukemia) | growth (RPMI-8226 leukemia) | growth (OVCAR-8 ovarian) | growth (OVCAR-5 ovarian) | growth (OVCAR-4 ovarian) | growth (SK-OV-3 ovarian) | growth (OVCAR-3 ovarian) | growth (HS 578T breast) | growth (NCI/ADR-RES ovarian) | growth (MOLT-4 leukemia) | growth (IGROV1 ovarian)
COc1cc(C(=O)c2ccc3c(c2)OCO3)cc(OC)c1OC | 44.6% (inactive) and -28.3% (active) | 55.7% (inactive) and 61.5% (inactive) | 47.1% (inactive) and 39.5% (inactive) | 16.2% (inactive) and 37.6% (inactive) | 31.7% (inactive) and 27.3% (inactive) | 39.4% (inactive) and 48.1% (inactive) | 4.39% (active) and 24.7% (inactive) | 6.18% (active) | 19.5% (inactive) | 19.8% (inactive) and 12% (inactive) | 29.6% (inactive) and 34% (inactive) | 33.9% (inactive) and 36.5% (inactive) | 62.3% (inactive) and 63.4% (inactive) | 80.8% (inactive) and 53.9% (inactive) | 24.2% (inactive) and 27.7% (inactive) | -38.3% (active) and -26.6% (active) | 19.2% (inactive) and -19.2% (active) | 10.9% (inactive) and 25% (inactive) |  | 
Nc1cc(-c2cccc(OC(F)(F)F)c2)nc2ccc(N3CCCC3)cc12 | 11.9% (inactive) and 37.9% (inactive) and 12.2% (inactive) | 30.1% (inactive) and 29.9% (inactive) and 38.4% (inactive) | 25.8% (inactive) and 27.9% (inactive) and 25.9% (inactive) | -6.86% (active) and 12.7% (inactive) and 14.1% (inactive) | 46.7% (inactive) and 44.3% (inactive) and 40.9% (inactive) | 27.4% (inactive) and 28.9% (inactive) and 26.3% (inactive) |  | 19.9% (inactive) and 22.5% (inactive) and -7.01% (active) | -15.1% (active) and 2.73% (active) and 4.3% (active) | -22.2% (active) and -23.6% (active) and -23.8% (active) | 4.74% (active) and 17.6% (inactive) and 10.6% (inactive) | 11.4% (inactive) and 13.7% (inactive) and 7.39% (active) | 31.7% (inactive) and 38.4% (inactive) and 30.1% (inactive) | 52.5% (inactive) and 55.2% (inactive) and 56.6% (inactive) | 36% (inactive) and 5.93% (active) | 4.65% (active) and 2.53% (active) and -33% (active) | -0.422% (active) and 13.7% (inactive) and 27.5% (inactive) | 5.44% (active) and 3.14% (active) and 11.7% (inactive) | 10.7% (inactive) and 12.7% (inactive) and 12.8% (inactive) | 23.7% (inactive) and 25.6% (inactive) and 24.4% (inactive)
CC1CCCC(=O)O1 (configuration not stated) | 103% (inactive) and 107% (inactive) | 102% (inactive) | 111% (inactive) | 92.8% (inactive) and 76.7% (inactive) | 103% (inactive) and 108% (inactive) | 99.2% (inactive) and 100% (inactive) | 95.7% (inactive) and 102% (inactive) | 110% (inactive) and 97.8% (inactive) | 111% (inactive) | 104% (inactive) | 96.7% (inactive) and 94.7% (inactive) | 110% (inactive) and 95.2% (inactive) | 101% (inactive) |  | 98% (inactive) and 110% (inactive) | 103% (inactive) and 115% (inactive) | 110% (inactive) and 105% (inactive) | 103% (inactive) and 99.8% (inactive) |  | 96% (inactive) and 99.9% (inactive)
CNC(=O)c1ccc(C)c(-n2c(C)cc(OCc3ccc(F)cc3F)c(Br)c2=O)c1 | 89.3% (inactive) | 78.7% (inactive) and 87.7% (inactive) | 83.7% (inactive) and 86.1% (inactive) | 52.5% (inactive) and 71.8% (inactive) | 74.6% (inactive) and 102% (inactive) | 68.6% (inactive) and 88.2% (inactive) | 62.9% (inactive) and 79.1% (inactive) | 78.7% (inactive) | 77.4% (inactive) and 89.1% (inactive) | 64.9% (inactive) and 85.9% (inactive) | 48.2% (inactive) and 74% (inactive) | 70.3% (inactive) and 86.8% (inactive) | 77.1% (inactive) and 86.2% (inactive) | 73.7% (inactive) and 84.9% (inactive) | 76.4% (inactive) and 91.3% (inactive) | 85.1% (inactive) and 101% (inactive) | 103% (inactive) | 80.5% (inactive) and 80.7% (inactive) |  | 84.6% (inactive) and 92% (inactive)
NC(=O)C1CC2C=CC1C2 (configuration not stated) | 98.6% (inactive) and 112% (inactive) | 102% (inactive) and 94.7% (inactive) | 103% (inactive) and 99.6% (inactive) | 100% (inactive) and 86.8% (inactive) | 120% (inactive) and 117% (inactive) | 101% (inactive) and 95.3% (inactive) |  | 112% (inactive) and 89.4% (inactive) | 118% (inactive) and 96.2% (inactive) | 112% (inactive) and 105% (inactive) | 144% (inactive) and 87.5% (inactive) | 97% (inactive) and 95.1% (inactive) | 89.8% (inactive) and 95.3% (inactive) | 107% (inactive) and 120% (inactive) | 111% (inactive) and 121% (inactive) | 93.2% (inactive) and 106% (inactive) | 110% (inactive) and 94.3% (inactive) | 108% (inactive) and 102% (inactive) | 103% (inactive) and 102% (inactive) | 70.1% (inactive) and 87.3% (inactive)
OCc1ccccn1 | 106% (inactive) | 110% (inactive) | 97.4% (inactive) | 97.9% (inactive) | 100% (inactive) | 107% (inactive) | 101% (inactive) | 81.8% (inactive) | 103% (inactive) | 96.9% (inactive) |  | 108% (inactive) | 105% (inactive) |  | 117% (inactive) | 112% (inactive) | 106% (inactive) | 109% (inactive) |  | 
CCN(CC)C(=S)SSC(=S)N(CC)CC | 103% (inactive) | 89.1% (inactive) and 113% (inactive) | 78.9% (inactive) and 106% (inactive) | 63.3% (inactive) and 90.7% (inactive) | 96.9% (inactive) | 71.1% (inactive) and 101% (inactive) | 76.4% (inactive) and 87.5% (inactive) | 83.7% (inactive) and 111% (inactive) | 16.9% (inactive) and 102% (inactive) | 3.32% (active) and 89% (inactive) | 45.4% (inactive) and 110% (inactive) | 65.8% (inactive) and 89.4% (inactive) | 86% (inactive) and 100% (inactive) | 76.6% (inactive) and 94.6% (inactive) | 98.7% (inactive) and 102% (inactive) | 68.3% (inactive) and 108% (inactive) | 111% (inactive) | 84.1% (inactive) and 106% (inactive) |  | 77.5% (inactive) and 113% (inactive)
O=C(Nc1ccc([N+](=O)[O-])cc1Cl)c1cc(Cl)ccc1O | -53.2% (active) and -51.7% (active) | -3.89% (active) and 6.47% (active) | -6.44% (active) and 3.08% (active) | -43.8% (active) and -31.8% (active) | -5.15% (active) and 7.49% (active) | -3.01% (active) and 8.03% (active) |  | -22% (active) | -20% (active) and 9.33% (active) | -3.74% (active) | -31.8% (active) and 1.92% (active) | -20.6% (active) and 5.74% (active) | 23.6% (inactive) and 41.7% (inactive) | 22.6% (inactive) and 17.4% (inactive) | 4.16% (active) and 12.8% (inactive) | -10.7% (active) and -2.45% (active) | -6.4% (active) and -20.7% (active) | -26.7% (active) and -15.9% (active) | -44.2% (active) and -6.34% (active) | 14.4% (inactive)

Reference: PubChem BioAssay (NCI)
